We go through 16 compounds from PubChem BioAssay (NCATS).

A short description of assay [1]: Quantitative High-Throughput drug screen in 47 multiple myeloma cell lines against the NCATS MIPE library collection: H1112_PLB cell viability assay (AID 1918967; note: nearly all actives have a fitted effect of over 30% in size; note: potency is the fitted concentration of half-maximal effect). The method, boiled down:
(§1)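 Relative luminescence from CellTiter-Glo served as the viability signal, referenced to DMSO-treated (100%) and cell-free medium (0%) controls. Treatment lasted 48 hours at 37C with 500 cells per well.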

Assay [2] can be described thus: Quantitative High-Throughput drug screen in 47 multiple myeloma cell lines against the NCATS MIPE library collection: Karpas25_ECACC cell viability assay (AID 1918968; note: nearly all actives have a fitted effect of over 35% in size; note: potency is the fitted concentration of half-maximal effect). The method, boiled down: as §1
Assay [3] can be described thus: Quantitative High-Throughput drug screen in 47 multiple myeloma cell lines against the NCATS MIPE library collection: KMS27_JCRB cell viability assay (AID 1918970). Note: nearly all actives have a fitted effect of over 30% in size. Note: potency is the fitted concentration of half-maximal effect. The method, boiled down:
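Each line is seeded at 500 cells per well and treated with library compounds for 48 hours under 37 °C, 5% CO2. CellTiter-Glo is then added for 5 min at room temperature before median relative luminescence is recorded.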

Assay [4] is described as follows: Quantitative High-Throughput drug screen in 47 multiple myeloma cell lines against the NCATS MIPE library collection: KMS12BM_JCRB cell viability assay (AID 1918971). Note: nearly all actives have a fitted effect of over 35% in size. Note: potency is the fitted concentration of half-maximal effect. The method, boiled down:
(§2)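 Steps: seed 500 cells per well; pin-transfer MIPE 4.0 library; incubate 48 h at 37C, 5% CO2, humidified; add CellTiter-Glo, 5 min room temperature; read luminescence.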

Assay [5] in a line: Quantitative High-Throughput drug screen in 47 multiple myeloma cell lines against the NCATS MIPE library collection: KMS12PE_JCRB cell viability assay (AID 1918972). Note: nearly all actives have a fitted effect of over 30% in size. Note: potency is the fitted concentration of half-maximal effect. The method, boiled down: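 Myeloma cells (500 per well) were exposed to MIPE 4.0 compounds by pin transfer and incubated 48 hours at 37C, 5% CO2. Viability was read as ATP by CellTiter-Glo luminescence, normalised to DMSO (100%) and media-only (0%) wells.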

Assay [6] is described as follows: Quantitative High-Throughput drug screen in 47 multiple myeloma cell lines against the NCATS MIPE library collection: NCIH929_DSMZ cell viability assay (AID 1918978). Note: nearly all actives have a fitted effect of over 35% in size. Note: potency is the fitted concentration of half-maximal effect. The method, boiled down: (§3)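 Myeloma cells (500/well) treated with MIPE 4.0 compounds for 48 h at 37 °C, 5% CO2. Viability read as ATP via CellTiter-Glo luminescence after 5 min at RT; DMSO-only wells = 100%, media-only = 0% viability.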

Assay [7] is described as follows: Quantitative High-Throughput drug screen in 47 multiple myeloma cell lines against the NCATS MIPE library collection: MM1R_ATCC cell viability assay (AID 1918981). Note: nearly all actives have a fitted effect of over 35% in size. Note: potency is the fitted concentration of half-maximal effect. The method, boiled down: as §3
A short description of assay [8]: Quantitative High-Throughput drug screen in 47 multiple myeloma cell lines against the NCATS MIPE library collection: L363_DSMZ cell viability assay (AID 1918984). Note: nearly all actives have a fitted effect of over 40% in size. Note: potency is the fitted concentration of half-maximal effect. The method, boiled down:
as §3

Assay [9] is described as follows: Quantitative High-Throughput drug screen in 47 multiple myeloma cell lines against the NCATS MIPE library collection: KMS20_JCRB cell viability assay (AID 1918973). Note: nearly all actives have a fitted effect of over 45% in size. Note: potency is the fitted concentration of half-maximal effect. The method, boiled down: as §1
Assay [10] can be described thus: Quantitative High-Throughput drug screen in 47 multiple myeloma cell lines against the NCATS MIPE library collection: KMS26_JCRB cell viability assay (AID 1918975). Note: nearly all actives have a fitted effect of over 45% in size. Note: potency is the fitted concentration of half-maximal effect. The method, boiled down:
as §2

Assay [11] is described as follows: Quantitative High-Throughput drug screen in 47 multiple myeloma cell lines against the NCATS MIPE library collection: OCIMY1_PLB cell viability assay (AID 1918979). Note: nearly all actives have a fitted effect of over 35% in size. The method, boiled down:
as §3

Assay [12] is described as follows: Quantitative High-Throughput drug screen in 47 multiple myeloma cell lines against the NCATS MIPE library collection: MM1S_ATCC cell viability assay (AID 1918980). Note: nearly all actives have a fitted effect of over 45% in size. Note: potency is the fitted concentration of half-maximal effect. The method, boiled down:
as §3

The nature of assay [13]: Quantitative High-Throughput drug screen in 47 multiple myeloma cell lines against the NCATS MIPE library collection: LP1_DSMZ cell viability assay (AID 1918982). Note: nearly all actives have a fitted effect of over 35% in size. Note: potency is the fitted concentration of half-maximal effect. The method, boiled down:
as §3

A short description of assay [14]: Quantitative High-Throughput drug screen in 47 multiple myeloma cell lines against the NCATS MIPE library collection: KMS34_JCRB cell viability assay (AID 1918985). Note: nearly all actives have a fitted effect of over 40% in size. Note: potency is the fitted concentration of half-maximal effect. The method, boiled down:
as §3

Assay [15] can be described thus: Quantitative High-Throughput drug screen in 47 multiple myeloma cell lines against the NCATS MIPE library collection: MOLP8_DSMZ cell viability assay (AID 1918977). Note: nearly all actives have a fitted effect of over 45% in size. Note: potency is the fitted concentration of half-maximal effect. The method, boiled down:
as §3

Assay [16] in a line: Quantitative High-Throughput drug screen in 47 multiple myeloma cell lines against the NCATS MIPE library collection: OCIMY7_PLB cell viability assay (AID 1918987). Note: nearly all actives have a fitted effect of over 65% in size. Note: potency is the fitted concentration of half-maximal effect. The method, boiled down: as §3
Assay [17] is described as follows: Quantitative High-Throughput drug screen in 47 multiple myeloma cell lines against the NCATS MIPE library collection: KMS21BM_JCRB cell viability assay (AID 1918974). Note: potency is the fitted concentration of half-maximal effect. The following applies: ATP luminescence, 48 h; viability: at 45.8 µM (top of the series) unless noted. The method, boiled down:
as §1

A short description of assay [18]: Quantitative High-Throughput drug screen in 47 multiple myeloma cell lines against the NCATS MIPE library collection: KMS28PE_JCRB cell viability assay (AID 1918983). Note: nearly all actives have a fitted effect of over 35% in size. Note: potency is the fitted concentration of half-maximal effect. The method, boiled down: as §3
Assay [19] is described as follows: Quantitative High-Throughput drug screen in 47 multiple myeloma cell lines against the NCATS MIPE library collection: MMM1_PLB cell viability assay (AID 1918976). Note: nearly all actives have a fitted effect of over 35% in size. Note: potency is the fitted concentration of half-maximal effect. The method, boiled down:
as §3

Assay [20] can be described thus: Quantitative High-Throughput drug screen in 47 multiple myeloma cell lines against the NCATS MIPE library collection: OCIMY5_PLB cell viability assay (AID 1918988). Note: potency is the fitted concentration of half-maximal effect; nearly all actives have a fitted effect of over 65% in size. The method, boiled down:
as §3

Records with an inconclusive call do not appear. Calls of active or inactive are those of the source. Calls come from the whole dose curve; as a rule, active = well fitted curve in the direction sought with a large enough effect; inconclusive = small, poorly fitted or top-dose-only effect, or another doubt; inactive = no such curve, though single readings can be large; an effect the other way counts as inactive or inconclusive.

Turning to `Cc1cccc(-c2[nH]c(C(C)(C)C)nc2-c2ccc3nccnc3c2)n1`, the Potency in assay [1] is 5.26 µM (active); in [2], 1.32 µM (active); in assay [3], 2.96 µM (active); in assay [4] it was 20.9 µM (active); in [5], 4.69 µM (active); in assay [6] it was 16.6 µM (active). For the same compound, the Potency was 20.9 µM (active) in [7] and 1.87 µM (active) in assay [8].
For the compound `N[C@@H]1CONC1=O`, the Potency result in assay [1], in assay [2], in [3], in [5], in assay [9] and in assay [10] was “inactive” throughout. Also, the Potency result in [6], in assay [11], in [12], in assay [7], in assay [13] and in [8] was “inactive” in each case. Also, the Potency result in assay [14] was “inactive”.
For `Nc1nccc(-c2ccc3noc(-c4ccc(Cl)cc4)c3c2)n1`, the Potency entry in assay [1], in assay [2], in assay [3], in [15], in assay [11] and in assay [8] was “inactive” each time. Moreover, the Potency in assay [6] is 20.9 µM (active); in assay [12], 16.6 µM (active); in assay [16] it was 20.9 µM (active).
As for `O=C(Nc1cccnc1)N1CCC(Cc2cccc(Oc3ccc(C(F)(F)F)cn3)c2)CC1`, the Potency was 10.5 µM (active) in [1]; 9.35 µM (active) in assay [2]; 16.6 µM (active) in [3]; 16.6 µM (active) in assay [5]; 9.35 µM (active) in assay [17]; 14.8 µM (active) in assay [12]. The results for the Potency in assay [7] and in assay [8] were 13.2 µM (active) and 4.69 µM (active), respectively.
Turning to `COc1ccc(CC2=NN3C([C@@H](CCc4ccccc4)[C@@H](C)O)=NC(C)C3C(=O)N2)cc1OC` (stereo partly drawn), the Potency entry in [1], in assay [2], in assay [3], in assay [4], in [5] and in [9] was “inactive” throughout. Moreover, the Potency result in assay [15], in [6], in assay [11], in [12], in assay [13] and in assay [18] was “inactive” throughout. Besides, the Potency entry in assay [14] and in [16] was “inactive” throughout.
Regarding `Cc1csc(NC(=O)c2sc3nc4c(c(C(F)(F)F)c3c2N)CCC4)n1`, the Potency entry in [1], in [3], in assay [10], in assay [19], in [15] and in assay [6] was “inactive” throughout. The Potency entry in [7] is “inactive”. For the same compound, the Potency was 1.48 µM (active) in assay [2]; 13.2 µM (active) in assay [12]; 20.9 µM (active) in assay [13]; 2.35 µM (active) in assay [16]; 20.9 µM (active) in [20].
In the case of `Cc1cc(-c2ccc(CC(=O)Nc3ccc(-c4cccnc4)cc3)cc2)ccn1`, the Potency in assay [1] was 18.7 µM (active); in assay [2], 18.7 µM (active); in assay [3] it was 16.6 µM (active); in [4], 18.7 µM (active); in assay [5] it was 14.8 µM (active); in [6], 23.5 µM (active). Also, the Potency in [18] was 13.2 µM (active); in [16] it was 23.5 µM (active). Moreover, the Potency entry in assay [15], in assay [12] and in assay [7] was “inactive” each time.
Take `N=c1nc(N2CCCCC2)cc(N)n1O`: the Potency entry in assay [1], in assay [3], in assay [5], in assay [11], in assay [12] and in assay [7] was “inactive” each time. Besides, the Potency result in assay [13] was “inactive”. In addition, the Potency in assay [2] is 26.4 µM (active); in [16], 37.2 µM (active).
Regarding `COc1cc(F)c(F)c(Nc2ccc(I)cc2F)c1NS(=O)(=O)C1(C[C@H](O)CO)CC1`, the Potency in assay [1] is 14.8 µM (active); in assay [2], 20.9 µM (active); in assay [3], 16.6 µM (active); in [5], 16.6 µM (active); in [10], 13.2 µM (active); in [19], 2.64 µM (active). The Potency in assay [6] is 18.7 µM (active); in assay [12], 16.6 µM (active); in [7], 10.5 µM (active); in assay [16], 16.6 µM (active).
For the compound `CNC[C@H](O)c1cccc(O)c1`, the Potency result in assay [1], in assay [3], in [5], in [10], in assay [6] and in assay [11] was “inactive” in each case. Further, the Potency result in assay [12], in [13] and in assay [14] was “inactive” throughout. Moreover, the Potency in assay [2] was 4.69 µM (active).
As to `Cc1cc(C=c2sc3nc4ccccc4n3c2=O)c(C)n1-c1ccccc1`, the Potency result in assay [1], in assay [2], in assay [3], in assay [5], in assay [6] and in assay [11] was “inactive” each time. The Potency result in assay [13] was “inactive”. Besides, the Potency is 5.9 µM (active) in assay [10], 7.43 µM (active) in [7], 14.8 µM (active) in assay [14] and 4.69 µM (active) in [20].
In the case of `CCC(C)(C)C(=O)O[C@H]1C[C@@H](C)C=C2C=C[C@H](C)[C@H](CC[C@@H]3C[C@@H](O)CC(=O)O3)[C@H]21`, the Potency was 18.7 µM (active) in [1]; 18.7 µM (active) in assay [2]; 6.62 µM (active) in assay [3]; 5.9 µM (active) in [5]; 13.2 µM (active) in assay [15]; 13.2 µM (active) in assay [6]. Besides, the Potency in assay [12] is 16.6 µM (active); in [8] it was 13.2 µM (active). The Potency result in assay [11] is “inactive”.
Turning to `CC(=O)Oc1ccccc1C(=O)O`, the Potency in assay [1] was 7.43 µM (active); in assay [10], 11.8 µM (active); in assay [6], 4.18 µM (active); in assay [12], 5.26 µM (active); in assay [7], 18.7 µM (active); in assay [16], 5.26 µM (active). Besides, in assay [20], the Potency is 5.26 µM (active). Moreover, the Potency result in assay [2], in assay [3], in [5], in assay [15], in [11] and in assay [8] was “inactive” in each case. Also, in assay [14], the Potency result is “inactive”.
Take `CCOC(=O)C1=C[C@]2(CC)CCCN3CCc4c(n1c1ccccc41)[C@@H]32`: the Potency in assay [1] was 11.8 µM (active); in assay [2] it was 9.35 µM (active); in assay [3] it was 23.5 µM (active); in assay [4] it was 14.8 µM (active); in assay [5], 10.5 µM (active); in [9] it was 5.9 µM (active). The Potency in assay [10] was 26.4 µM (active); in [19], 14.8 µM (active); in [15], 18.7 µM (active); in [6] it was 8.33 µM (active); in assay [12], 11.8 µM (active); in assay [7], 11.8 µM (active). Besides, the Potency in assay [13] is 20.9 µM (active); in [8], 11.8 µM (active); in assay [16], 9.35 µM (active); in assay [20], 13.2 µM (active).
For `OCCC#Cc1nc(-c2ccc(F)cc2)c(-c2ccncc2)n1CCCc1ccccc1`, the Potency in assay [1] was 5.9 µM (active); in [2], 16.6 µM (active); in assay [3], 23.5 µM (active); in assay [5] it was 18.7 µM (active); in assay [9], 16.6 µM (active); in assay [6], 8.33 µM (active). In addition, the Potency in [8] and in [16] was 5.26 µM (active) in each case. In addition, the Potency entry in assay [15], in [7] and in assay [18] was “inactive” in each case.
Consider `O=C(Nc1nc2ccccc2n1CCN1CCOCC1)c1cccc([N+](=O)[O-])c1`, for which the Potency entry in assay [1] and in [2] was “inactive” throughout. Also, the Potency in [3] was 7.43 µM (active); in assay [10] it was 29.6 µM (active); in assay [19] it was 13.2 µM (active); in assay [12] it was 9.35 µM (active); in [7], 18.7 µM (active); in assay [16], 1.87 µM (active).
